Experimental data: PubChem BioAssay (NCATS)
“And” between values parts separate entries of the source, which are not always exact repeats. Equal values may be shown once. Results filed as inconclusive are left out. The source made the active and inactive calls. Unless noted, the call rests on the fitted dose curve; in most records, active means well fitted curve in the direction sought with a large enough effect; inconclusive means small, poorly fitted or top-dose-only effect, or another doubt; inactive means no such curve, though single readings can be large; an effect the other way counts as inactive or inconclusive.

Columns and labels:
[1] = Cell Viability - BJ (AID 421; calls by dose curve;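 further: potency means the concentration at half of the fitted maximal effect; cells exposed to compound for 40 hours at 37 °C before readout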); conditions: BJ fibroblast viability, qHTS
Outline: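 Cytotoxicity as drop in intracellular ATP (CellTiter-Glo, 20 min RT) after 40 hr compound exposure of BJ fibroblasts at 37 °C. Titrations scaled between DMSO and 100 uM tamoxifen, Hill-fitted for AC50.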

[2] = Cell Viability - HUV-EC-C (AID 542); conditions: HUV-EC-C endothelial cell viability, qHTS; series mostly up to 92.2 µM; further: on the % scale 0 is the no-effect control and ±100 the full control effect; nearly all actives have a fitted effect of over 35% in size
Outline: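 HUV-EC-C normal human vascular endothelial cells, 1000 cells/well, pre-incubated 5 hr at 37 °C, then exposed to compounds for 40 hr at 37 °C in complete medium. Viability measured as intracellular ATP by CellTiter-Glo luminescence; AC50 from Hill fits.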

[3] = Cellular Toxicity (caspase-3) HUV-EC-C (AID 656); conditions: HUV-EC-C cells, caspase-3 activation (apoptosis), vehicle = 0, 100 µM tamoxifen = 100%; series mostly up to 92.2 µM
Outline: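 HUV-EC-C cells (1000/well) in complete medium, compound-treated 16 h at 37 °C; caspase-3/7 activity read by Caspase-Glo 3/7 luminescence. Normalized to DMSO (basal) and 100 uM tamoxifen (100%); AC50 from Hill-equation concentration-response fits.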

[4] = Cellular Toxicity (caspase-3) MRC-5 (AID 659); conditions: MRC-5 cells, luminescence, normalized: DMSO 0%, 10 µM staurosporine 100%; series mostly up to 91.7 µM
Outline: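 Concentration-dependent caspase 3/7 activation is measured in human normal lung fibroblasts (MRC-5) following 16-hour treatment. AC50 values come from standard Hill-equation modeling of luminescence normalized to DMSO and 10 uM staurosporine.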

[5] = Cellular Toxicity (caspase-3) Mesangial (AID 660); conditions: mesangial cells, normalized: DMSO 0%, 100 µM tamoxifen 100%; series mostly up to 91.7 µM;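 further: cells exposed to compound for 16 h before the caspase read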
Outline: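 Human renal glomerular mesangial cells (1000/well) were treated with compounds for 16 h at 37 °C in complete medium, then caspase 3/7 activity was read by Caspase-Glo luminescence. Data were normalized to DMSO and 100 uM tamoxifen; AC50 from Hill fits.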

[6] = Cellular Toxicity (caspase-3) SK-N-SH (AID 661); conditions: SK-N-SH caspase-3 activation, qHTS; series mostly up to 91.7 µM
Outline: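 SK-N-SH human neuroblastoma cells (1500/well) were treated with compounds for 16 hr at 37 °C in complete medium; caspase 3/7 activity was read by Caspase-Glo luminescence. AC50 came from Hill fits of data normalized to DMSO and 10 uM staurosporine.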

[7] = Cellular Toxicity (caspase-3) Hek293 (AID 664); conditions: HEK293 caspase-3 activation, DMSO = 0%, 100 µM tamoxifen = 100%; at 92.2 µM (top of the series);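 further: cells exposed to compound for 16 h at 37 °C before readout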
Outline: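 HEK293 cells were exposed to compounds in complete medium for 16 hr at 37 °C, then caspase-3/7 activity was read by Caspase-Glo 3/7 luminescence after 20 min at room temperature. Data normalized to DMSO and 100 uM tamoxifen; AC50 from Hill fits.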

[8] = Cellular Toxicity (caspase-3) NIH 3T3 (AID 666); conditions: NIH 3T3 caspase-3 activation, apoptosis/toxicity; series mostly up to 92.2 µM;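 further: caspase signal read after 16 h compound exposure; 0% = DMSO basal and 100% = 100 µM tamoxifen stimulation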
Outline: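 Mouse NIH 3T3 fibroblasts (1000 cells/well) were treated with compound for 16 hr at 37°C in complete medium; caspase-3/7 activity was read by Caspase-Glo luminescence. Normalized to DMSO and 100 uM tamoxifen; AC50 from Hill fits.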

[9] = MultiTox-Fluor Cytotoxicity Assay - LYMP1-001 - Dead Cells (AID 946); conditions: LYMP1-001 lymphoblastoid cells, dead-cell protease fluorescence; series mostly up to 92.2 µM
Outline: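 Cytotoxicity as increased dead-cell protease fluorescence (bis-AAF-R110, 485/520 nm), read 60 min after MultiTox-Fluor reagent. Human lymphoblastoid line exposed 16 h; Hill-fitted AC50, with DMSO as 0% and 15 uM tetraoctylammonium bromide as 100%.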

[10] = Cell Viability - LYMP1-002 - Assay at 16 hr (AID 948); conditions: LYMP1-002 lymphoblastoid cell viability; series mostly up to 92.2 µM;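 further: 0% = DMSO alone and full effect = 92 µM tetraoctylammonium bromide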
Outline: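 LYMP1-002 human lymphoblastoid cells, 2500/well, were treated with compounds for 16 hr at 37 C in complete medium. Viability was read as intracellular ATP by CellTiter-Glo luminescence, and AC50 was derived from a Hill fit to concentration-response data.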

[11] = MultiTox-Fluor Cytotoxicity Assay - LYMP1-003 - Live Cells (AID 962); conditions: LYMP1-003 lymphoblastoid cells, MultiTox-Fluor live-cell protease fluorescence; series mostly up to 92.2 µM;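 further: 0% = DMSO only and full loss = 92 µM tetraoctylammonium bromide; cytotoxic hits lower the live-cell protease signal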
Outline: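 LYMP1-003 human lymphoblastoid cells (2500/well) in complete medium were preincubated 5 hr at 37 C, then exposed to compounds for 16 hr at 37 C. Live-cell protease cleavage of GF-AFC read by fluorescence (Ex/Em 405/510); AC50 from Hill fits.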

[12] = Cell Viability - LYMP2-003 (AID 965); conditions: LYMP2-003 lymphoblastoid cell viability; series mostly up to 92.2 µM;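 further: cells exposed to compounds for 24 h before reading; 0% = DMSO only and full effect = 92 µM tetraoctylammonium bromide; nearly all actives have a fitted effect of over 50% in size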
Outline: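 Human lymphoblastoid LYMP2-003 cells, 2500/well, exposed to compounds for 24 h at 37 C in complete medium. Viability read as intracellular ATP by CellTiter-Glo luminescence; AC50 from Hill-equation fits of qHTS concentration-response data.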

[13] = Cell Viability - LYMP2-013 (AID 970); conditions: LYMP2-013 lymphoblastoid cells viability; series mostly up to 92.2 µM;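 further: 0% = DMSO only and full inhibition = tetraoctylammonium bromide control; nearly all actives have a fitted effect of over 55% in size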
Outline: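 Human lymphoblastoid cells, 2500/well, were preincubated 5 hr at 37 C, then treated with compounds for 24 hr at 37 C in complete medium. Intracellular ATP was read by CellTiter-Glo luminescence; AC50 from Hill-equation fits of concentration-response data.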

[14] = Cell Viability - LYMP2-015 (AID 971); conditions: LYMP2-015 lymphoblastoid cell viability; series mostly up to 92.2 µM;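 further: 0% = DMSO only and full effect = 92 µM tetraoctylammonium bromide; nearly all actives have a fitted effect of over 55% in size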
Outline: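 Human lymphoblastoid cells (2500/well) in complete medium were preincubated 5 hr at 37 C, then compound-treated 24 hr at 37 C. Intracellular ATP was read by CellTiter-Glo luminescence after 30 min at room temperature; AC50 came from Hill-equation concentration-response fits.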

[15] = Cell Viability - LYMP2-017 (AID 972); conditions: LYMP2-017 lymphoblastoid cell viability; series mostly up to 92.2 µM; further: on the % scale 0 is the no-effect control and ±100 the full control effect; nearly all actives have a fitted effect of over 55% in size
Outline: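 Human lymphoblastoid cells (2500/well) were seeded in complete medium, held 5 hr at 37 C, then exposed to compounds for 24 hr at 37 C. Intracellular ATP was read by CellTiter-Glo luminescence after 30 min at room temperature, with AC50 values from Hill-equation fits.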

[16] = Cell Viability - LYMP2-007 (AID 979); conditions: LYMP2-007 lymphoblastoid cell viability; series mostly up to 92.2 µM;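 further: cells exposed to compound for 24 h before reading; 0% = DMSO only and the negative end = 92 µM tetraoctylammonium bromide; nearly all actives have a fitted effect of over 60% in size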
Outline: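 Human lymphoblastoid cells (2500/well) were plated in complete medium, incubated 5 hr at 37 C, then exposed to compounds for 24 hr at 37 C. Intracellular ATP was read by CellTiter-Glo luminescence after 30 min at room temperature; AC50 from Hill fits.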

[17] = qHTS Assay for Identification of Small Molecule Inducers of Hypoxia Response (AID 2120; active means well fitted curve in the direction sought with a large enough effect in the signal ratio, with a control signal flat, not every such curve was filed as active; the % refers to the signal ratio; further: 0% is about no effect); conditions: hypoxia response reporter cells, beta-lactamase ratio readout; series mostly up to 104 µM
Outline: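 HRE-beta-lactamase reporter in CellSensor HRE-bla ME-180 cells, 2500 cells/well in Opti-MEM with 0.5% dialyzed FBS; compounds tested as titration series, 17 h at 37 degrees C. CCF4 substrate 2.5 h at room temperature; AC50 from 460/530 nm ratio.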

[18] = molecular target: Peroxisome proliferator-activated receptor alpha (Homo sapiens) (UniProt Q07869); assay: qHTS assay for small molecule agonists of the peroxisome proliferator-activated receptor alpha (PPARalpha) signaling pathway (AID 651778); conditions: PathHunter PPARalpha complementation, chemiluminescence, 6 h; active compounds read high; further: % of control where 0% means no effect
Outline: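 Chemiluminescence from complemented enzyme reported PPARalpha activation in cells after 6 hr of compound treatment at 37 C. The detection reagent was incubated for 60 min at room temperature, and compounds were scored as agonists.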

[19] = qHTS assay for small molecule agonists of the antioxidant response element (ARE) signaling pathway measured by Nrf2-dependant transcriptional activity - cell viability counter screen (AID 720653; active means well fitted curve in the direction sought with a large enough effect in the repeat runs; an effect the other way counts as inactive or inconclusive; further: on the % scale 0 is the no-effect control and ±100 the full control effect); conditions: ARE-bla HepG2 viability, CellTiter-Glo ATP luminescence, 16 h; active compounds read low
Outline: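 Cytotoxicity counter screen: intracellular ATP quantified by CellTiter-Glo luminescence in the same ARE-bla HepG2 plates, after 16 h compound exposure and a 2 h beta-lactamase substrate step.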

[20] = qHTS assay for cell viability of the p53RE-bla HCT-116 cell line (AID 743292); conditions: p53RE-bla HCT-116 viability, ATP luminescence, 16 h; series mostly up to 95 µM; further: on the % scale 0 is the no-effect control and ±100 the full control effect; nearly all actives have a fitted effect of over 55% in size
Outline: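 Luminescent ATP quantitation (CellTiter-Glo) served as the viability read-out; reagent was added after 16 h compound exposure at 37 C and read after 30 min at room temperature. Cells: p53RE-bla HCT-116, 4,000 per well.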

Sequence of Peroxisome proliferator-activated receptor alpha (Homo sapiens) (Q07869 whole entry, looked up): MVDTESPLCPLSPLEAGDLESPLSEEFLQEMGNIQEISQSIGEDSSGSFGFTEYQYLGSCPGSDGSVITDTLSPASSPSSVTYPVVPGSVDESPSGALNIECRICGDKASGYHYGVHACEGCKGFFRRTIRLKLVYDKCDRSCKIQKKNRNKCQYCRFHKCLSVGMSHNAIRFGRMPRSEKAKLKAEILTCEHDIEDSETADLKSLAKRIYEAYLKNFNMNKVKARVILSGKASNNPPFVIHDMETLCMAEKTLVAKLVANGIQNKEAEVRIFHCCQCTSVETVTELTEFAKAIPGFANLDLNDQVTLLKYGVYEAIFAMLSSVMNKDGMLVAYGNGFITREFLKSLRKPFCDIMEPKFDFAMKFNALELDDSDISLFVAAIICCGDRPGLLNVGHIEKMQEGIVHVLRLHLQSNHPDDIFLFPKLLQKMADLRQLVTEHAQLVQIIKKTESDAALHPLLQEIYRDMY

Clc1cccc2ccccc12
inactive: Potency [1] > 92 µM | Potency [2] | outcome [3] | outcome [4] | outcome [5] | Potency [6] | caspase-3 activation [7] -0.708% | Potency [8] | outcome [9] | outcome [10] | outcome [11] | Potency [12] | Potency [13] | Potency [14] | Potency [15] | Potency [16] | Potency [17] | max response [18] -0.995% | max response [19] 5.5% | Potency [20]

Nc1cc(Cl)cc(C(=O)O)c1Cl
inactive: Potency [1] > 92 µM | Potency [2] | outcome [3] | outcome [4] | outcome [5] | Potency [6] | caspase-3 activation [7] -1.19% | Potency [8] | outcome [9] | outcome [10] | outcome [11] | Potency [12] | Potency [13] | Potency [14] | Potency [15] | Potency [16] | Potency [17] | max response [18] 9.46% and -1.59% | max response [19] -8.07% and -24.7% | Potency [20]

Cc1ccc(N=C=O)cc1N=C=O
inactive: Potency [1] > 92 µM | Potency [2] | outcome [3] | outcome [4] | outcome [5] | Potency [6] | caspase-3 activation [7] 2% | Potency [8] | outcome [9] | outcome [10] | outcome [11] | Potency [12] | Potency [13] | Potency [14] | Potency [15] | Potency [16] | Potency [17] | max response [18] -6.43% and 0.39% | max response [19] -4.8% and -0.784% | Potency [20]

CN(C)c1ccccc1
inactive: Potency [1] > 92 µM | Potency [2] | outcome [3] | outcome [4] | outcome [5] | Potency [6] | caspase-3 activation [7] -0.669% | Potency [8] | outcome [9] | outcome [10] | outcome [11] | Potency [12] | Potency [13] | Potency [14] | Potency [15] | Potency [16] | Potency [17] | max response [18] -1.79% | max response [19] 12.1% | Potency [20]

CCC[N+](=O)[O-]
inactive: Potency [1] > 92 µM | Potency [2] | outcome [3] | outcome [4] | outcome [5] | Potency [6] | caspase-3 activation [7] 0.185% | Potency [8] | outcome [9] | outcome [10] | outcome [11] | Potency [12] | Potency [13] | Potency [14] | Potency [15] | Potency [16] | Potency [17] | max response [18] -0.431% | max response [19] -3.7% | Potency [20]

CCOP(=S)(OCC)SCCSCC
inactive: Potency [1] > 92 µM | Potency [2] | outcome [3] | outcome [4] | outcome [5] | Potency [6] | caspase-3 activation [7] 0.951% | Potency [8] | outcome [9] | outcome [10] | outcome [11] | Potency [12] | Potency [13] | Potency [14] | Potency [15] | Potency [16] | Potency [17] | max response [18] -1.85% and -0.372% | max response [19] -4.12% and 4.55% | Potency [20]
